PMC4336329 (PLoS ONE, 2015)
Out of some 310,000 compounds screened, about 14,000 (4.5%) showed an effect of 50% or more. The effect is printed as a negative number. Only a selection was taken, and strong results are over-represented in it overall.

Molecular target: human ether-à-go-go-related gene (hERG) potassium channel (human, UniProt Q12809)
Test: primary screen, population patch clamp on CHO cells stably expressing hERG; higher = less effect of the substance
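Also: peak tail current of the secondary pulse compared with the same well before compound.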

human ether-à-go-go-related gene (hERG) potassium channel, sequence (Q12809 whole entry, looked up): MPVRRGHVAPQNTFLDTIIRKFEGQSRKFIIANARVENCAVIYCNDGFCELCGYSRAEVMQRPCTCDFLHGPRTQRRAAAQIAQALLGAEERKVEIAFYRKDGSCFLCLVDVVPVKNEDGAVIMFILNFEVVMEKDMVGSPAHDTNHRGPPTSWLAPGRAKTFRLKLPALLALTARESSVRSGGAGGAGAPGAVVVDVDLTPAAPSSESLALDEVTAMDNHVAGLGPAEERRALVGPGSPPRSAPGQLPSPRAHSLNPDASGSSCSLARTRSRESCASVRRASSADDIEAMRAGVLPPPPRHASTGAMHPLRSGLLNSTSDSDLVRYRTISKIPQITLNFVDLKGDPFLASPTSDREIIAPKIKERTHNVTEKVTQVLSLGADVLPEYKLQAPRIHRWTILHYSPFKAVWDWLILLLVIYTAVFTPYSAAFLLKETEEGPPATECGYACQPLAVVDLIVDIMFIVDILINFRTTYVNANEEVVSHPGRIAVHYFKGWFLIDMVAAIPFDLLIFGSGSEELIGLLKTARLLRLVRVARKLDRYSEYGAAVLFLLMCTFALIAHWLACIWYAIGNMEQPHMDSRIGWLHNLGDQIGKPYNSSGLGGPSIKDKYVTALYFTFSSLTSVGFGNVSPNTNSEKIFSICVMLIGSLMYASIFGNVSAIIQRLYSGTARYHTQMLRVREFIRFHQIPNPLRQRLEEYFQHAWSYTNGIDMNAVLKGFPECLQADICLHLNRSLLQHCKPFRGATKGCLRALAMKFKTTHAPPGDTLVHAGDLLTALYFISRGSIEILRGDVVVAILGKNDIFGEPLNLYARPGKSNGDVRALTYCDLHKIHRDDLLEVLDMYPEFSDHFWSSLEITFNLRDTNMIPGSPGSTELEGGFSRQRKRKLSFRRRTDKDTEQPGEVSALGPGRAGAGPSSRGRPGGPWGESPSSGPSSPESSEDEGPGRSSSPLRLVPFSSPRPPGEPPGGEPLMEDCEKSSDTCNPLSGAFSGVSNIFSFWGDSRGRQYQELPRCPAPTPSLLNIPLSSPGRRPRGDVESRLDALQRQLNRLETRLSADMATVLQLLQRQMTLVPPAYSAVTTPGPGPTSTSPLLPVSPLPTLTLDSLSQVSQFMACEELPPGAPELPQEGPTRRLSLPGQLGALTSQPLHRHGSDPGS

SMILES	hERG current change (%, negative = inhibition) at 10uM [%]
O=C(CN1CCN(c2ncc(C(F)(F)F)cc2Cl)CC1)N1CCN(c2ncc(C(F)(F)F)cc2Cl)CC1	11.7
O=C(OCC(=O)N1CCOCC1)c1cccc(S(=O)(=O)N2CCCc3ccccc32)c1	-24.9
Cc1cc(C)cc(NC(=O)C2CCC(CNC(=O)[C@@H]3Cc4ccccc4CN3)CC2)c1 (stereo partly drawn)	0.322
CCCCOCCCNC(=O)N[C@H](C(=O)OC)C(C)C	10.7
Cc1ccc(C(C)C)c(O)c1	19.7
CN1C[C@@H]2C[C@@H](c3ccc(C#CC(C)(C)O)s3)N3CCC[C@@]23C1=O	9.88
COc1ccc(-n2c(C)cc(/C=C/c3nc(O)c([N+](=O)[O-])c(=O)[nH]3)c2C)cc1	3.06
COc1ccccc1-n1c(SCC(=O)Nc2cccc3ccccc23)nc(O)cc1=O	5.56
CCc1ccc(NC(=O)CN2CC(c3ccccc3)CC2=O)cc1 (stereo not drawn)	-27.6
CC(NC(=O)c1ccccc1F)c1nnc(SCC(=O)NC2=NCCS2)n1C (stereo not drawn)	22.3
O=C(Nc1cc(Cl)ccc1-n1cncn1)c1ccc(F)c(S(=O)(=O)N2CCOCC2)c1	-44.6
O=C(/C(=C/c1ccc(Cl)cc1)c1nc2ccccc2[nH]1)c1cccs1	2.82
COc1ccc(NC(=O)C(=O)NCCN2CCN(C(=O)c3cccs3)CC2)cc1	-45.1
O=[N+]([O-])c1ccc(/C=N/NC2=NS(=O)(=O)c3ccccc32)cc1	-7.49
Cc1ccc(S(=O)(=O)NCc2ccco2)c(C)c1C	-4.4
Cl.OC(COCCC12CC3CC(CC(C3)C1)C2)CN1CCCC1 (stereo not drawn)	-30.3
Cc1ccc(OCC(=O)N(C)Cc2ccccc2)c([N+](=O)[O-])n1	3.95
CCN1CCCC1CN(Cc1cc2ccc(C)cc2[nH]c1=O)C(=S)Nc1ccccc1C(=O)OC (stereo not drawn)	-85.2
Cc1cc(Nc2cccc(C(F)(F)F)c2)n2nc(C)nc2n1	-51.8
Cc1ccc(C)c(S(=O)(=O)NNC(=O)Nc2ccccc2Cl)c1	5.51
O=C(c1ccc([N+](=O)[O-])s1)N1CCN(c2ccccc2)CC1	-25.8
CC(=O)NC1=NN(C(C)=O)C(C)(CS(=O)(=O)c2ccc3ccccc3c2)S1 (stereo not drawn)	-0.325
COc1ccccc1CNC1CCN(Cc2ccccc2)CC1	-3.89

SMILES	hERG current change (%, negative = inhibition) at 10uM [%]
O=C(COc1ccc(/C=C\[N+](=O)[O-])cc1)N1CCOCC1	-17.7
CCc1cccc(CC)c1NC(=O)CN1C2CCCC1CC(NC(=O)Nc1cccc(OC)c1)C2 (stereo not drawn)	-7.7
CC1CC(C)CN(CCCNC(=O)C2CCN(c3nnc(-n4cccc4)s3)CC2)C1 (stereo not drawn)	-28.3
O=C(CCc1c[nH]c2ccccc12)NCc1ccco1	32.4
Cc1ccc(OCC(=O)Nc2ccc(S(=O)(=O)N3CCCC3)cc2)cc1	15.5
COc1ccc(S(=O)(=O)NCC2CCCN(Cc3ccc(O)cc3)C2)cc1 (stereo not drawn)	-59.2
CC12CC(NC(=O)N1c1cccc(C(=O)N3CCN(c4ccccc4F)CC3)c1)c1ccccc1O2 (stereo not drawn)	-6.74
Cc1nn(C)c(C)c1S(=O)(=O)N(CC(=O)Nc1ccccn1)c1ccc(C(C)C)cc1	-7.4
COC(=O)C(C)Sc1ccc2nnc(-c3cccc(F)c3)n2n1 (stereo not drawn)	-58
Cc1cccc(NS(=O)(=O)c2cccc3cccnc23)n1	4.27
N=c1c(C(=O)NC2CCCC2)cc2c(=O)n3ccccc3nc2n1CC1CCCO1 (stereo not drawn)	-83.7
Cc1ccc(C(=O)N(C)CC(=O)Nc2cccc(F)c2)cc1S(=O)(=O)N1CCCCC1	-10.5
Cc1cccc(CN2CCN(CCCc3ccccc3)CC2)c1.O=C(O)C(=O)O	-75.4
COc1ccccc1C(=O)NC(CCSC)C(=O)N1CCN(C(C)=O)CC1 (stereo not drawn)	-0.345
CC(=O)Nc1ccc(NC(=O)C2CCN(c3c(Cc4ccccc4)c(C)nc4ncnn34)CC2)cc1	2.74
O=C(COc1ccc(Cl)cc1)Nc1ccccc1Cl	3.26
COc1cc(CN2CCN(Cc3c[nH]c4ccccc34)CC2CCO)cc(OC)c1 (stereo not drawn)	-32.3
CSc1nnc2c(n1)OC(c1cccn1C)N(C(C)=O)c1ccccc1-2 (stereo not drawn)	-10.1
Cc1ccc(CN2CCN(CC(=O)N3CCc4ccccc4C3)C2=O)cc1	-50.8
Cc1oc(-c2cccc(Cl)c2)nc1CN1CCCC(C(=O)NCc2ccco2)C1 (stereo not drawn)	-73
CN(C)CCCN(C(=O)CCc1ccccc1)c1nc2ccc(Br)cc2s1.Cl	-3.24
CC(=O)N1CCC(C(=O)NCCOc2ccc(C)cc2)CC1	7.67
COc1ccc(CCNCc2c(-c3ccccc3)n(C)c3ccccc23)cc1.O=C(O)C(=O)O	-52.3

SMILES	hERG current change (%, negative = inhibition) at 10uM [%]
c1ccc(-n2ncc3c(N4CCCC4)ncnc32)cc1	-8.17
Br.Cc1ccc(Cn2c(=N)n(CC(=O)c3ccccc3)c3ccccc32)cc1	-72.2
Brc1ccc(CSc2ccc3nnc(-c4ccccn4)n3n2)cc1	-67.1
CC(NC(=O)Nc1nnc(C(F)(F)F)s1)(C(F)(F)F)C(F)(F)F	-7.61
CCOC(=O)N1CCN(C(=O)CN(Cc2ccc(Cl)cc2)S(=O)(=O)c2ccc(C)cc2)CC1	-42.8
CC1(C)CC(=O)C=C(NC2CCCCCC2)C1	-1.93
CCN(CC)CCN(CC(=O)N(C1CCCCC1)C1CCCCC1)C(=O)c1cccnc1.Cl.O	-71.9
CC(=O)c1cccc(NC(=O)CCCN(C)S(=O)(=O)c2ccc(F)cc2)c1	-2.1
COC(=O)c1ccc(N2CCN(C)CC2)c(NC(=O)COc2ccccc2)c1	-43.9
Cc1cc(C)nc(N2CCCC(C(=O)NCc3ccc4c(c3)OCO4)C2)n1 (stereo not drawn)	20.9
O=C(Oc1cccc(-n2cnnn2)c1)c1ccco1	6.57
Cc1c(C(=O)N2CCC(N3CCSCC3)CC2)oc2c(F)cccc12	-34.9
CC(C)(C)C(=O)Nc1ccccc1C(=O)Nc1ccccn1	3.65
O=C(Cc1ccc(F)cc1)N1CCC(N2CCC(C(=O)N3CCOCC3)CC2)CC1	9.76
COc1ccc(C(=O)Nc2cc(Cl)ccc2-n2cncn2)c(OC)c1OC	-14.4
CN(C)Cc1c(O)ccc2occ(C(=O)c3ccccc3)c12	-52.8
CC(C)C1N=C(c2ccc3c(c2)OCO3)CC(c2ccccc2O)N1 (stereo not drawn)	-20.5
COc1ccccc1NC(=O)Cn1cnc2c1c(=O)n(C)c(=O)n2C	17.9
Cc1cccn2c(=O)c3cc(S(=O)(=O)c4ccccc4)c(=N)n(Cc4cccnc4)c3nc12	-66.1
COc1ccc(Cn2nnnc2C(c2cc3ccc(OC)cc3[nH]c2=O)N2CCCCCC2)cc1 (stereo not drawn)	-13.6
Fc1ccc(-c2nnc(SCc3cccnc3)o2)cc1	-3.91
CC(C)(C)c1ccc(C(=O)c2c[nH]c(C(=O)NCCCn3ccnc3)c2)cc1	-71.3
CC(=O)c1ccc(N2CCN(S(=O)(=O)c3ccc4c(c3)NC(=O)CC(=O)N4)CC2)cc1	13.4

SMILES	hERG current change (%, negative = inhibition) at 10uM [%]
O=C1CC(N(O)c2ccccc2)C(=O)N1c1cc(Cl)cc(Cl)c1 (stereo not drawn)	16.2
COc1ccc(OCC(=O)N/N=C2\CCc3ccccc32)cc1	-23.9
CN(C)CCSCc1nnc2n1-c1ccc(Cl)cc1C(c1ccccc1Cl)=NC2.c1ccccc1	-73.7
OCC1(CCOc2ccccc2)CCN(Cc2cc(Cl)ccc2O)CC1	-24.7
CCc1ccc2[nH]c(=O)c(CN(CCN(CC)CC)C(=O)Nc3ccccc3OC)cc2c1	-76.5
O=C(NCCc1ccco1)C(=O)NCC1OCCCN1S(=O)(=O)c1ccccc1 (stereo not drawn)	-1.76
O=C(CSc1nc2[nH]ncc2c(=O)[nH]1)Nc1ccc(Cl)c(Cl)c1	6.06
COc1ccc(NC2c3ncccc3C(=O)N2Cc2cccs2)cc1 (stereo not drawn)	-18.4
CC(=O)NC(=O)NC1CSCC1OC(C)=O (stereo not drawn)	15.8
OC1/C(=C/c2ccccc2C(F)(F)F)N2CCC1CC2 (stereo not drawn)	9.66
Nc1c2c(nc3ccc(Br)cc13)N(c1ccccc1)CC2.O=C(O)C(=O)O	-21.3
CCOC(=O)c1[nH]c2ccc(F)cc2c1N=C(C)N(CC)CC	-55.4
Cc1cccc(CSc2nc3c(cc2C#N)CN(C)CC3)c1	-71.2
N#Cc1c(N)n(CCNC(=O)c2cccs2)c2nc3ccccc3nc12	10.4
COCCCN1CN(Cc2ccccc2)CNC1=S	5.46
Cc1ccc2c(c1)nnn2C1CCN(CC(=O)NCCc2ccccc2)CC1	-50.4
CCc1cc(CNC(=O)c2ccc(OC3CCN(CCc4ccccc4)CC3)cc2)on1	-75.5
CC1CCC(NC(=O)CSc2nnnn2C)CC1 (stereo not drawn)	6.96
CN1C(=O)c2ccccc2C(C(=O)O)C1c1cccc(F)c1 (stereo not drawn)	0.483
O=C(Cn1c(=O)n(Cc2ccc(F)cc2)c(=O)c2ccccc21)NCC1CCCO1 (stereo not drawn)	-2.66
Cc1nn(CC(=O)NCC(C)c2ccccc2)c(=O)c2cc3occc3n12 (stereo not drawn)	-3.5
